Only a sample is shown.
RVFV N-RNA inh: blocks Rift Valley Fever Virus nucleoprotein binding to RNA; P21700; hit rate 0.1% among 20,000; % bound, % (no concentration beside the values); AID 651828; RVFV N-RNA binding, fluorescence polarization; hits give low values; in the data active = % bound below about 75%
Starred values were filed as active, the others as inactive.

SMILES	RVFV N-RNA inh
Cc1onc(-c2c(Cl)cccc2Cl)c1C(=O)NC(=S)Nc1ccccc1	101
Cn1nnc(-c2ccc(C(=O)O)cc2)n1	98
COc1ccc2nc3cc(Cl)ccc3c(Nc3cc(CN4CCCC4)c(O)c(CN4CCCC4)c3)c2n1	103
CCOC(=O)c1ccc(N=Cc2c(O)n(CC)c(=O)[nH]c2=O)cc1	90
Cc1nc2sc(C(c3ccc(Cl)c(Cl)c3)N3CCCC3)c(O)n2n1 (configuration not stated)	91
O=C(CN1CCOCC1)N/N=C/c1ccccc1	97
Brc1ccc(-c2nnc3sc(CN4CCc5ccccc54)cn23)cc1	93
CCOC(=O)Cn1nc(C)c(NC(=O)c2ccc(OC)cc2)c1C	98
C/C=N/N=C1/NC(=O)C(CC(=O)Nc2cccc(C)c2C)S1 (configuration not stated)	101
CC1CCN(CC(=O)Nc2ccccc2C(F)(F)F)CC1	97
